Data on 35 molecules can be found in PubChem BioAssay AID2778 (National Center for Advancing Translational Sciences (NCATS), 2010).

Records with an inconclusive call do not appear. Where a call stands in place of a potency, no number is given. Active and inactive are the calls of the source. Calls follow the shape of the dose curve; as a rule, active = well fitted inhibition curve with a large enough effect; inconclusive = small, poorly fitted or top-dose-only effect, or effect the other way; inactive = flat fitted curve, though single readings scatter.
Potency is read from the fitted curve at half-maximal effect.

Menin (Homo sapiens), sequence (O00255 whole entry, looked up): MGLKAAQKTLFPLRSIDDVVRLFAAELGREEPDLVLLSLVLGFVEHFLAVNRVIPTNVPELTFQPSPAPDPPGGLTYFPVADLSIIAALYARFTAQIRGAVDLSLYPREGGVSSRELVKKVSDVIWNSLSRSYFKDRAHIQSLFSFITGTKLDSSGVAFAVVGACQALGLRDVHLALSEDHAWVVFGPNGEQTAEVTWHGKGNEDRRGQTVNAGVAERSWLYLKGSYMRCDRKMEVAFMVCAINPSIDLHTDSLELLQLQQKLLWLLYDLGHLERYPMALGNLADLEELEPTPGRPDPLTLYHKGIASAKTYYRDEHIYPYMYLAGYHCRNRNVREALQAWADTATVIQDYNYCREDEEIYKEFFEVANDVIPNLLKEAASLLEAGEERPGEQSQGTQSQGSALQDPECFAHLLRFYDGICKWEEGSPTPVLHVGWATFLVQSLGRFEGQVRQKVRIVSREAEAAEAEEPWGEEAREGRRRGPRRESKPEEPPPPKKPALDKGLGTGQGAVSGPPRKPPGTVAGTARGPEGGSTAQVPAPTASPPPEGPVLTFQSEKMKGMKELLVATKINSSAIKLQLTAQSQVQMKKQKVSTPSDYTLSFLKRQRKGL

This experiment deals with Menin (Homo sapiens) (UniProt O00255). The experiment can be described thus: Confirmation of Inhibitors Targeting the Menin-MLL Interaction in MLL Related Leukemias: Confirmation in an HTRF (commercial TR-FRET) Assay using His-tagged menin and biotin-labeled MLL peptide. Particulars: His-menin / biotin-MLL peptide binding; series mostly up to 126 µM. The method in brief:
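HTRF: His6-menin (200 nM) and biotin-MLL-w.t. peptide (80 nM) preincubated 15 min, then compounds 1 hr at ambient, before Eu-cryptate anti-His (3.5 nM) and streptavidin-XL665 (10 nM) for 1 h; 50 mM Tris-HCl pH 7.5, 50 mM NaCl, 1 mM DTT, BSA.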
Background: In TR-FRET formats the signal depends on donor and acceptor labels being close together.
`CCCN(CCC)CCCNC(=O)c1cc2c(=O)[nH]c3ccccc3c2s1`: the Potency result was “inactive”. As for `Cc1ccc(Nc2nc(N)[nH]c(=O)c2N=O)cc1`, the Potency result was “inactive”. Consider `CC(c1cc2ccccc2s1)N(O)C(N)=O` (stereo not given), for which the Potency entry is “inactive”.

On to `NC(=O)c1ccc(NC(=O)c2cncn2-c2ccccc2)cc1`, for which the Potency entry is “inactive”.

Regarding `COc1ccc(-c2csc(NC(=S)NC(=O)/C=C/c3ccc(C(C)C)cc3)n2)cc1OC`, the Potency result is “inactive”. Consider `COc1cccc(OC)c1NC(=O)CN1CCN(C)CC1`, for which the Potency result is “inactive”.

`O=C1C(SCCO)=C(SCCO)C(=O)c2ccccc21`: the Potency is 39.8 µM (active).

Consider `O=[N+]([O-])c1ccc(S(=O)(=O)c2ccccc2)nc1`, for which the Potency result is “inactive”. Regarding `O=C(Nc1ccc(F)c(Cl)c1)c1cc(-c2ccco2)on1`, the Potency result is “inactive”. The entry for `O=C(/C=C/c1ccccc1)NC(NC(=S)Nc1cc(Cl)ccc1Cl)C(Cl)(Cl)Cl` (stereo not given) is “inactive”. On to `O=C(CSc1nnc(-c2c[nH]c3ccccc23)o1)N1c2ccccc2CCc2ccccc21`, for which the Potency result is “inactive”. The entry for `CC(c1ccccc1)c1nnc(NC(=O)Nc2ccccc2F)s1` (stereo not given) is “inactive”; for `COc1ccc(C)cc1N(C(=O)c1snc(C(N)=O)c1N)C(C(=O)NC1CCCC1)c1ccc(F)cc1` (stereo not given) it is “inactive”; for `O=C(CCn1nc(-c2ccccc2)ccc1=O)N1CCN(c2ccccn2)CC1` it is “inactive”. Consider `CN1[C@H](CC(=O)c2ccccc2)CCC[C@H]1C[C@@H](O)c1ccccc1`, for which the Potency entry was “inactive”. As to `COc1cc(NC(=O)c2cccnc2)c(OC)cc1NC(=O)c1ccc(Br)cc1`, the Potency entry was “inactive”. Turning to `O=C(N/N=C/c1cn(-c2ccccc2)nc1-c1cc2ccccc2o1)c1ccccc1Br`, the Potency result was “inactive”. For the molecule `CCCOc1ccc(C(=O)NNC(=S)NC(=O)c2cc(-c3ccc(Cl)cc3)nc3ccccc23)cc1`, the Potency result was “inactive”. Take `Oc1ccc(Nc2ncnc3c2oc2ccccc23)cc1`: the Potency entry is “inactive”. Turning to `NC(=NCCCCCCN=C(N)/N=C(\N)Nc1ccc(Cl)cc1)/N=C(\N)Nc1ccc(Cl)cc1`, the Potency was 282 µM (active). The entry for `COc1cc(O)c(C(=O)c2ccccc2)cc1O` is “inactive”; for `COc1ccc2[nH]c(=O)c(CN(Cc3cccs3)C(=S)Nc3cccc(C)c3)cc2c1` it is “inactive”; for `CCNc1ccccc1CP(=O)(c1ccccc1)c1ccccc1O` (stereo not given) it is 89.1 µM (active). For `CCC(=O)NC(=S)Nc1ccc(NC(=S)NC(=O)c2ccc(C)cc2)cc1`, the Potency entry was “inactive”. Consider `CCCOc1ccc(C(=O)N2CCN(Cc3ccc4c(c3)OCO4)CC2)cc1`, for which the Potency entry was “inactive”.

Consider `CCOc1ccc(-c2nn(-c3ccccc3)cc2/C=C2\SC(N)=NC2=O)cc1C`, for which the Potency entry is “inactive”.

In the case of `CN(C)[C@H]1C(=O)C(C(=O)NCN2CCCC2)=C(O)[C@]2(O)C(=O)C3=C(O)c4c(O)cccc4[C@](C)(O)[C@H]3C[C@H]12`, the Potency is 70.7 µM (active). Turning to `COc1ccccc1NS(=O)(=O)c1cc(N2Cc3ccccc3C2=N)ccc1N1CCOCC1`, the Potency is 89.1 µM (active).

On to `Cc1cnc(NC(=O)C2C(=O)c3ccccc3S(=O)(=O)N2C)s1` (stereo not given), for which the Potency entry was “inactive”. Turning to `COC(=O)Cc1c(C)nc2nc(-c3ccc(OC)cc3)[nH]n2c1=O`, the Potency result was “inactive”. Regarding `O=c1c2ccccc2nc(N/N=C/c2c(O)ccc3ccccc23)n1O`, the Potency entry is “inactive”.

With `COc1cc(SC)ccc1C(=O)Nc1cccc(C2OCCCO2)c1`, the Potency result was “inactive”. Consider `O=C(C1=C(O)C(=O)N(CCN2CCOCC2)C1c1cccc(Br)c1)c1cccs1` (stereo not given), for which the Potency result was “inactive”.

Turning to `O=C(/C=C/c1ccccc1)c1cccs1`, the Potency entry is “inactive”. Consider `O=C(Nc1cccn(Cc2c(Cl)cccc2Cl)c1=O)c1c(Cl)cccc1Cl`, for which the Potency entry is “inactive”.
